Results on eight compounds are retold here after PubChem BioAssay.

The subject of experiment [1] is Wnt5a (protein binding on small-molecule microarray). The experiment can be described thus: small molecules binding Wnt5a protein – biophysical, small-molecule microarray, 635/667 nm fluorescence, primary screen (AID 1142).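 Note: fluorescence read at 667 nm with signal to noise per printed feature.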 The following applies: 635 nm fluorescence, higher = more signal.
A short description of experiment [2]: ATP-based viability of Huh7 replicon cells – cell-based, CellTiter-Glo luminescence, basal, 48 h, cytotoxicity control for HCV replication inhibitor project, primary screen (AID 1143).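 Note: Huh7 hepatoma cells carrying a hepatitis C replication reporter with no stimulus; test concentration not given here.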 The following applies: higher = more signal, called active from +8 up or from −8 down. In general terms: In antiviral work, replicon cells carry a viral genome segment that copies itself.

Experiment [3] is described as follows: Pseudomonas biofilm growth suppression – PAO1 strain, BacTiter-Glo luminescence, LB-PBS, primary screen (AID 1144). The conditions noted are these: P. aeruginosa PAO1 biofilm, 12 h, higher = more signal.
Experiment [4] in a line: basal CRE-LacZ reporter activity in PC12 – cell-based, unstimulated, primary screen (AID 1145). The conditions noted are these: no forskolin, luminescence, 4.5 h, higher = more signal, called active from +8 up or from −8 down.
Experiment [5] can be described thus: forskolin-driven CRE-LacZ activity in PC12 – cell-based, CRE-LacZ reporter, forskolin-stimulated, primary screen (AID 1146).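 Note: PC12 cells with 6xCRE LacZ reporter stimulated by forskolin 10 µM; beta-galactosidase reporter signal reflecting CREB driven transcription.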 The following applies: luminescence, 4.5 h, higher = more signal, called active from +8 up or from −8 down.
Experiment [6] deals with Streptavidin (Streptomyces avidinii) (UniProt P22629). Briefly: compounds binding control protein streptavidin – biophysical, small-molecule microarray, 635/667 nm fluorescence, artefact control for SMM compound annotation, primary screen (AID 1147).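 Note: signal reflects streptavidin binding to arrayed compounds as a control protein.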 The conditions noted are these: higher = more signal.
Experiment [7] in a line: probe aInhba binding on compound microarray – biochemical, small-molecule microarray, 635/667 nm fluorescence, primary screen (AID 1148).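 Note: score merges 667nm spot fluorescence with signal-to-noise for antibody binding to printed compounds.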 The conditions noted are these: higher = more signal.
Experiment [8] concerns the target Torsin-1A (Homo sapiens) (UniProt O14656). Briefly: TOR1A wild-type binding on microarray – cell lysate, small-molecule microarray, lysate, 635/667 nm, primary screen (AID 1149). The conditions noted are these: COS7 hTOR1A-WT lysate, 635 nm fluorescence, higher = more signal.
The target is the same in experiment [9]. The experiment can be described thus: torsin A mutant lysate binding on microarrays – cell lysate, small-molecule microarray, COS7 lysate, 635/667 nm fluorescence, primary screen (AID 1150).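 Note: score pools 667 nm emission and signal to noise measuring lysate protein binding.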 The conditions noted are these: COS7 hTOR1A mutant lysate, 635 nm fluorescence, higher = more signal.
For experiment [10], the system named is Sonic hedgehog protein (Shh). Briefly: Sonic hedgehog microarray binding compounds – biochemical, small-molecule microarray, 635/667 nm fluorescence, primary screen (AID 1151).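 Note: Shh protein binding to compounds spotted on small-molecule microarray slides; score combines spot fluorescence intensity with signal-to-noise across triplicate slides.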 The following applies: 635 nm fluorescence, higher = more signal.
The nature of experiment [11]: optical density shifts of acrAB sulA E. coli – strain DRC41, OD650, 48 h, E. coli filamentation inducer project, primary screen (AID 1152).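 Note: E. coli MC1000 strain DRC41 lacking acrAB efflux pump and sulA.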 The conditions noted are these: higher = more signal, called active from +8 up or from −8 down.
Experiment [12] can be described thus: probe aLefty1 binding on compound microarray – biochemical, small-molecule microarray, 635/667 nm fluorescence, primary screen (AID 1153).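 Note: score merges spot fluorescence with signal-to-noise ratio from the scanned slide images.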 The following applies: higher = more signal.
Experiment [13] in a line: plasmodial surface anion channel blockers, osmotic lysis – cell-based, P. falciparum Indochina, OD700, 1 h, primary screen (AID 1154). The following applies: P. falciparum Indochina infected RBC osmotic lysis, higher = more signal, called active from +8 up or from −8 down.
Experiment [14] can be described thus: plasmodial surface anion channel blockers, osmotic lysis – cell-based, P. falciparum Indochina, OD700, 2 h, primary screen (AID 1155).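 Note: lysis reports solute entry through the parasite surface anion channel PSAC.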 The following applies: P. falciparum Indochina infected erythrocytes, higher = more signal, called active from +8 up or from −8 down.
The nature of experiment [15]: changes in parasitized red cell lysis, either direction – P. falciparum Indochina, OD700, 3 h, PSAC antagonist project, primary screen (AID 1156). The following applies: P. falciparum-infected erythrocytes, osmotic lysis, higher = more signal, called active from +8 up or from −8 down.
Experiment [16] is described as follows: plasmodial surface anion channel blockers, osmotic lysis – cell-based, P. falciparum Indochina, OD700, 18 h, primary screen (AID 1157). The conditions noted are these: P. falciparum Indochina infected erythrocytes, osmotic lysis OD700, 18 h; higher = more signal, called active from +8 up or from −8 down.
Experiment [17] can be described thus: S6 kinase pathway phospho-S6 level changes – cell-based, A549, cytoblot, luminescence, serum-stimulated, primary screen (AID 1158).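 Note: serum-stimulated A549 lung adenocarcinoma cells; signal is phosphorylated S6 detected by cytoblot immunostaining with HRP secondary.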 The conditions noted are these: 5 h, higher = more signal.
For experiment [18], the target named is NADPH oxidase 2 (Homo sapiens) (UniProt P04839). The experiment can be described thus: compounds shifting NOX2 Amplex Red fluorescence – cell-based, HEK293-NOX2, PMA-stimulated, NOX inhibitor project, primary screen (AID 1159). Note: test concentration not given here. The conditions noted are these: 45 min, higher = more signal, called active from +8 up or from −8 down.
Experiment [19] deals with NADPH oxidase 4 (Homo sapiens) (UniProt Q9NPH5). Briefly: compounds shifting NOX4 Amplex Red fluorescence – cell-based, HEK293-NOX4, tetracycline-induced, NOX inhibitor project, primary screen (AID 1160). The conditions noted are these: HEK293-NOX4, Amplex Red H2O2 fluorescence, 45 min; higher = more signal, called active from +8 up or from −8 down.
Experiment [20] concerns the target NADPH oxidase 5 (Homo sapiens) (UniProt Q96PH1). Briefly: compounds shifting NOX5 Amplex Red fluorescence – cell-based, HEK293-NOX5, NOX inhibitor project, primary screen (AID 1161). The following applies: HEK293-NOX5, ionomycin, 45 min, higher = more signal.

SMILES strings stand for the structures. Activity calls are given as the source filed them. Unless noted, the rule behind the calls is not given here.

Streptavidin (Streptomyces avidinii), sequence (P22629 whole entry, looked up): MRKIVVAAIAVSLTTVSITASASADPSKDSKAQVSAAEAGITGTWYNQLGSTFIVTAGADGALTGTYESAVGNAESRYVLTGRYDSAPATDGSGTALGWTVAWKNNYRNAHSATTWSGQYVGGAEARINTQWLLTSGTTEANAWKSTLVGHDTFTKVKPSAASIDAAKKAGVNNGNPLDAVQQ
NADPH oxidase 5 (Homo sapiens), sequence (Q96PH1 whole entry, looked up): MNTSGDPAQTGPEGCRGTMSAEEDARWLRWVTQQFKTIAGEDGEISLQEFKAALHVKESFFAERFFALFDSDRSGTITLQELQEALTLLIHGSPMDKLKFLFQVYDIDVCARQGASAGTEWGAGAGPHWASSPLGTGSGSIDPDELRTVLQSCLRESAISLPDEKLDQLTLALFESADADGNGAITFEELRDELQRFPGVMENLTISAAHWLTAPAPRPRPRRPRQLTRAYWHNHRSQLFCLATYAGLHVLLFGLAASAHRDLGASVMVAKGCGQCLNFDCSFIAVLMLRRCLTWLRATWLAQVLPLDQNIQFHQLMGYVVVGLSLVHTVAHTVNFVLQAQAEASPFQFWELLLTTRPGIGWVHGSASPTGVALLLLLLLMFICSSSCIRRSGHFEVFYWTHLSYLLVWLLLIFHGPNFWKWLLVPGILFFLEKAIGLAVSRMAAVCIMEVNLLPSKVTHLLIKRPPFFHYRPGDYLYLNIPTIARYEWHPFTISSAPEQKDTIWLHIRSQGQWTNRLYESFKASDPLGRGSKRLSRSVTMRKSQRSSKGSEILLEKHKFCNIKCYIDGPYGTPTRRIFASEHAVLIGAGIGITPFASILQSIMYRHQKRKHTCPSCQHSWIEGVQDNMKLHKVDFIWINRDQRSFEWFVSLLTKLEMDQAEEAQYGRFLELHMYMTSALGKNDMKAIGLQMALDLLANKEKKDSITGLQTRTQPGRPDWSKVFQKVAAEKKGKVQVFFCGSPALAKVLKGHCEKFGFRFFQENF
NADPH oxidase 2 (Homo sapiens), sequence (P04839 whole entry, looked up): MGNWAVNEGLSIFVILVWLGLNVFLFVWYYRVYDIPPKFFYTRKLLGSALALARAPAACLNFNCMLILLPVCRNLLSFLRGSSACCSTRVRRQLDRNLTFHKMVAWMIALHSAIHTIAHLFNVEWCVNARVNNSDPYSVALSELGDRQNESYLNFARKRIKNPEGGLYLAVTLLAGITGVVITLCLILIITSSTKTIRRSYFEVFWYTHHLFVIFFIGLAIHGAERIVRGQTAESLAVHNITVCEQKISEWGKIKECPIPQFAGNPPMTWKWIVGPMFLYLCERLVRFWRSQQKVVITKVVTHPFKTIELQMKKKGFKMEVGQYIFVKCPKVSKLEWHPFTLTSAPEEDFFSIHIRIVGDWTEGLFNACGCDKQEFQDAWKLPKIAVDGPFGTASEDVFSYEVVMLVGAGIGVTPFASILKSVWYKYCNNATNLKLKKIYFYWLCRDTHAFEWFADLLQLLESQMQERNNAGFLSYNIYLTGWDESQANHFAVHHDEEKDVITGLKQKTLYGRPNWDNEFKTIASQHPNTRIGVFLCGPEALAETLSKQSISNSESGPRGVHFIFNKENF
Torsin-1A (Homo sapiens), sequence (O14656 whole entry, looked up): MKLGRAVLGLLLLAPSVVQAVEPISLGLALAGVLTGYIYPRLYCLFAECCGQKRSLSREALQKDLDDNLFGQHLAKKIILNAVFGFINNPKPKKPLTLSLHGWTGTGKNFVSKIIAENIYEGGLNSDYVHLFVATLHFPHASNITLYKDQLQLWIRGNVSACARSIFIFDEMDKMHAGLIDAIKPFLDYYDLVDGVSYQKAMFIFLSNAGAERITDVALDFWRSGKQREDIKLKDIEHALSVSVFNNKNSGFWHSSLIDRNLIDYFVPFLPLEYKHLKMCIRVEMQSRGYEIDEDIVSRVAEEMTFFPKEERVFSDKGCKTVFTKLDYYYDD
NADPH oxidase 4 (Homo sapiens), sequence (Q9NPH5 whole entry, looked up): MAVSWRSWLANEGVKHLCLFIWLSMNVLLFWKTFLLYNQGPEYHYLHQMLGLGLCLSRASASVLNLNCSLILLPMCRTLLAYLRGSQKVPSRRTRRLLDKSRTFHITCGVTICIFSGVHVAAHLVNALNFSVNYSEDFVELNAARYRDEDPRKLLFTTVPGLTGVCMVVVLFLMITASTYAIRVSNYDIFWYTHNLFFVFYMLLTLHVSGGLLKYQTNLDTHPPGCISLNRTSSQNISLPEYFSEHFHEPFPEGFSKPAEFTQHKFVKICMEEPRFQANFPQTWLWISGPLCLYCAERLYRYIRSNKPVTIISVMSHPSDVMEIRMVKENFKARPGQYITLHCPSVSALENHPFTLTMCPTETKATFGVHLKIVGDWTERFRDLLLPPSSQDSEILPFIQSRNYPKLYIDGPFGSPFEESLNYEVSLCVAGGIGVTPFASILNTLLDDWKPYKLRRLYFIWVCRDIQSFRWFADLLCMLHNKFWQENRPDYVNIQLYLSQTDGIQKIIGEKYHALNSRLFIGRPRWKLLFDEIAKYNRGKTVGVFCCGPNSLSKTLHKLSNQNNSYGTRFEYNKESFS

For the compound `CCCCC(=C=CC[C@@H](O)c1ccc(OCCO)cc1)C[C@@H](O)c1ccccn1`, the composite z-score in [1] was 0.158; in experiment [6], -0.0544; in experiment [7], 0.0569; with Torsin-1A (Homo sapiens) [8], 0.634; with Torsin-1A (Homo sapiens) [9] it was 0.51; in [10], 1.48. In addition, the composite z-score in experiment [12] turned out to be 0.122. Moreover, the z-score is -1.31 (inactive) in [2]; 0.412 (inactive) in [3]; 14.6 (active) in experiment [4]; -0.0387 (inactive) in [5]; 0.26 (inactive) in [11]; 15.7 (active) in experiment [13]. Further, the z-score in experiment [14] is 2.47 (inactive); in experiment [15], 0.871 (inactive); in experiment [16] it was 0.849 (inactive); in experiment [17] it was -0.787; in experiment [18], -0.697 (inactive); in [19], -0.351 (inactive). Also, the z-score in experiment [20] is -1.77.
On to `C=CC[C@]1(C(=O)OC)N=C(c2ccc(OCCCO)cc2)O[C@H]1c1ccccc1N=[N+]=[N-]`, for which the composite z-score in [1] was found to be 1.2; in experiment [6], 0.126; in experiment [7], 0.707; in the experiment with Torsin-1A (Homo sapiens) [8], 0.662; with Torsin-1A (Homo sapiens) [9], 1; in [10], 1.68. In experiment [12], the composite z-score was determined as 1.06. Further, the z-score was -3.62 (inactive) in experiment [2]; -1.04 (inactive) in [3]; 0.171 (inactive) in [4]; -2.05 (inactive) in experiment [5]; -0.908 (inactive) in [11]; 30.3 (active) in experiment [13]. Also, the z-score in [14] is 26.5 (active); in [15], 5.34 (inactive); in [16], 4.92 (inactive); in experiment [17], 0.26; in experiment [18], -1.89 (inactive); in experiment [19], 0.988 (inactive). Also, the z-score in experiment [20] was -0.21.
As for `CCCC=C(CCC)[C@@H](NS(=O)(=O)c1ccc(Cl)cc1)c1ccccc1`, the composite z-score in experiment [1] was 0.0207; in [6], 0.489; in [7], 0.0807; in the experiment with Torsin-1A (Homo sapiens) [8], -0.721; with Torsin-1A (Homo sapiens) [9] it was -0.292; in [10] it was -1.12. Besides, the composite z-score in experiment [12] was 0.345. Also, the z-score was -2.29 (inactive) in experiment [2]; -0.527 (inactive) in experiment [3]; 0.197 (inactive) in [4]; 0.261 (inactive) in [5]; -2.04 (inactive) in experiment [11]; 1.02 (inactive) in [13]. Further, the z-score in experiment [14] is 0.1 (inactive); in [15], 1.16 (inactive); in [16], 0.814 (inactive); in experiment [17], 0.717; in experiment [18] it was -1.64 (inactive); in experiment [19], -3.24 (inactive). Also, the z-score in experiment [20] was determined as 1.59.
Consider `COc1cc2c(cc1O)C(C1CC1)N(Cc1ccc([N+](=O)[O-])o1)CC2` (stereo not given), for which the composite z-score was 0.128 in [1]; 1.63 in [6]; 0.161 in [7]; 0.322 in the experiment with Torsin-1A (Homo sapiens) [8]; 0.521 with Torsin-1A (Homo sapiens) [9]; -0.575 in experiment [10]. The composite z-score in experiment [12] is 0.0446. The z-score in [2] is -0.148 (inactive); in [3], 0.741 (inactive); in experiment [4] it was 0.0924 (inactive); in [5], 0.786 (inactive); in experiment [11], -1.03 (inactive); in experiment [13], 23.7 (active). Moreover, the z-score is 6.01 (inactive) in [14]; 0.359 (inactive) in experiment [15]; 0.892 (inactive) in experiment [16]; 0.106 in experiment [17]; -4.17 (inactive) in [18]; -2.46 (inactive) in experiment [19]. For the same compound, in [20], the z-score is -3.45.
In the case of `[N-]=[N+]=NCc1ccccc1C[C@]1(C(=O)N2CCOCC2)N=C(c2ccc(OCCCO)cc2)O[C@H]1c1ccccc1CN=[N+]=[N-]`, the composite z-score in experiment [1] was 1.42; in experiment [6], 1.24; in experiment [7] it was 1.28; with Torsin-1A (Homo sapiens) [8], 0.3; in the experiment with Torsin-1A (Homo sapiens) [9], 0.863; in experiment [10] it was -0.0561. Moreover, the composite z-score in [12] was 1.15. Moreover, the z-score in experiment [2] was -3.43 (inactive); in experiment [3], -0.52 (inactive); in [4] it was 0.778 (inactive); in experiment [5] it was -1.32 (inactive); in experiment [11] it was 0.341 (inactive); in [13] it was 17.5 (active). For the same compound, the z-score in experiment [14] was 3.97 (inactive); in [15], 2.79 (inactive); in experiment [16], 1.15 (inactive); in experiment [17], 1.02; in experiment [18], -0.647 (inactive); in experiment [19], 0.782 (inactive). The z-score in experiment [20] came out at 2.13.
`COC(=O)[C@@]1(Cc2ccc(F)cc2)[C@H]2c3cc(C(=O)N4CCCC4)n(CCO)c3C[C@H]2CN1C(=O)c1ccccc1`: the composite z-score in [1] is 0.181; in experiment [6], 0.0865; in [7] it was -0.0719; with Torsin-1A (Homo sapiens) [8], -0.113; with Torsin-1A (Homo sapiens) [9] it was 0.0413; in [10], -1.69. This compound also registered a composite z-score in experiment [12] of -0.193. Besides, the z-score was -0.225 (inactive) in [2]; 0.452 (inactive) in experiment [3]; 0.201 (inactive) in experiment [4]; -0.773 (inactive) in [5]; -1.56 (inactive) in [11]; 2.59 (inactive) in [13]. The z-score in [14] is 0.279 (inactive); in experiment [15] it was 1.48 (inactive); in experiment [16], 0.716 (inactive); in [17] it was 0.871; in experiment [18], 0.54 (inactive); in [19] it was 2 (inactive). In [20], the z-score came out at 0.15.
As for `O=C1C2C=CC(C(O)c3ccc([N+](=O)[O-])cc3)N(Nc3ccccc3)C2C(=O)N1c1ccccc1` (stereo not given), the composite z-score was 0.0051 in [1]; -0.146 in experiment [6]; -0.101 in experiment [7]; -0.132 with Torsin-1A (Homo sapiens) [8]; 0.221 in the experiment with Torsin-1A (Homo sapiens) [9]; -0.653 in experiment [10]. The compound further came in with a composite z-score in experiment [12] of 0.124. Moreover, the z-score is 0.0203 (inactive) in experiment [2]; -0.0023 (inactive) in [3]; -0.333 (inactive) in [4]; 0.495 (inactive) in experiment [5]; -1.21 (inactive) in experiment [11]; 3.99 (inactive) in experiment [13]. The z-score in [14] is 2.55 (inactive); in experiment [15] it was 2.09 (inactive); in experiment [16] it was 1.9 (inactive); in experiment [17], -1.32; in experiment [18], -2.02 (inactive); in experiment [19], -4.69 (inactive). In [20], the z-score is -2.53.
Regarding `C[N+](C)(C)CCCC[C@@H]1NC(=O)[C@H]2C[C@@H](C(=O)NCCCCCNC(=O)CS)[C@@H](c3ccc(O)cc3)N2C1=O`, the composite z-score in experiment [1] is 0.084; in experiment [6], 0.354; in [7] it was -0.045; with Torsin-1A (Homo sapiens) [8], 0.327; with Torsin-1A (Homo sapiens) [9], 0.891; in experiment [10], 0.748. In [12], this compound yielded a composite z-score of -0.0162. The z-score in experiment [2] was -0.523 (inactive); in [3], -1.39 (inactive); in experiment [4], 0.0084 (inactive); in experiment [5] it was -0.165 (inactive); in [11], 1.65 (inactive); in experiment [13], 0.105 (inactive). The z-score in experiment [14] is -0.38 (inactive); in [15], -0.364 (inactive); in [16] it was -2.52 (inactive); in experiment [17], 1.46; in [18], 0.236 (inactive); in experiment [19], 0.335 (inactive). The z-score in experiment [20] worked out at 1.52.
